Results published in PubChem BioAssay AID1619 (SRMLSC, 2009).
Hit rate of the full screen: of about 220,000 compounds, about 830 (0.38%) were called active.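 Rule for the calls: active = compound inhibiting the enzyme by more than half at any dose during confirmatory dose-response retesting; inconclusive = strong single-dose inhibitors picked by rank but not retested; inactive = the rest.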 Only a sample is shown. Results with a measured potency or affinity are listed apart. Non-standard residues stand in square brackets, D forms with d. Residues, ends and D or L forms follow the SMILES beside them. ξ: configuration not given here. *: point of attachment. Cbz = O=C(OCc1ccccc1)*; OBn = c1ccc(CO*)cc1; ξP = O=C(O)C1CCCN1

The molecules below were run against Leucine aminopeptidase (Plasmodium falciparum (isolate 3D7)) (UniProt Q8IL11) (assay: P. falciparum M17LAP inhibitors, primary screen, biochemical, fluorogenic H-Leu-NHMec substrate, 1536-well (AID 1619;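 note: plate controls were full reaction with DMSO carrier for no effect and no enzyme background for full effect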)). Conditions: recombinant M17LAP, H-Leu-NHMec fluorogenic kinetic assay; at 30 µM; stronger effect = higher value.
Leucine aminopeptidase (Plasmodium falciparum (isolate 3D7)), sequence (Q8IL11 whole entry, looked up): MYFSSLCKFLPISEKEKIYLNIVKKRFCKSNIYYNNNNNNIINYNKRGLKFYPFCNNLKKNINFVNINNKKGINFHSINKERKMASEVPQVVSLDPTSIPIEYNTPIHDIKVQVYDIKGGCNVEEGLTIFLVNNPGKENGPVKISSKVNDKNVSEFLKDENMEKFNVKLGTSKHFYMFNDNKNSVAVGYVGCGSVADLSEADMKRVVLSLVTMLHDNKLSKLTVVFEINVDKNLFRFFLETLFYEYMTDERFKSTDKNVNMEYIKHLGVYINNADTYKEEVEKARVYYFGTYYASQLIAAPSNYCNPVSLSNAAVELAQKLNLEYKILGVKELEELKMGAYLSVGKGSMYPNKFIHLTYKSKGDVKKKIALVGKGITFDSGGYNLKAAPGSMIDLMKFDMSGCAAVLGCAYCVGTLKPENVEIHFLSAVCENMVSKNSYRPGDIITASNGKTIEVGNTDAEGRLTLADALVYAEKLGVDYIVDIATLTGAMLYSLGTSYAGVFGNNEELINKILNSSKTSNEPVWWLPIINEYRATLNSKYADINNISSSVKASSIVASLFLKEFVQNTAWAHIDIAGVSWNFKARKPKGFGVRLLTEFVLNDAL

inhibition, inactive:
COc1cc(/C=N/NC(N)=O)ccc1OC(=O)c1ccc(C)cc1 -1.66%
Cc1ccc(-n2nnc3c(=O)n(CC(=O)N4CCC(C)CC4)cnc32)cc1 13.8%
OC1COC(OCC2OC(OCc3ccccc3)C(O)C(O)C2O)C(O)C1O (configuration not stated) -0.69%
Cc1ccc(C(=O)O/N=C(\c2ccccc2)c2cccnc2)cc1 -5.37%
CC(=O)C1(C)N(O)C(C)(C)C(c2cccs2)=[N+]1[O-] (configuration not stated) 11.1%
CC1(C)N(O)CC(c2cccs2)=[N+]1[O-] 39.9%
NNC(=O)c1ccc(COc2ccc3ccccc3c2)o1 7.87%
O=C1c2ccccc2C(=O)N1/N=C/c1ccc(O)c(O)c1O 9.31%
COc1cc(/C=N/N2C(=O)c3ccccc3C2=O)ccc1O 10.3%
COc1cc(/C=N/N2C(=O)C3C4C=CC(CC4)C3C2=O)ccc1O (configuration not stated) 18.2%
O=C1C2C3C=CC(CC3)C2C(=O)N1/N=C/c1ccc(O)cc1 (configuration not stated) 12.3%
O=C(Cn1cnc2c(cnn2-c2ccccc2)c1=O)NC1CCCC1 -1.27%
O=C(Nc1cccnc1)c1ccccc1O 8.37%
CCN(C(=O)COC(=O)c1cc(-c2ccccc2)nn1-c1ccccc1)C1CCS(=O)(=O)C1 (configuration not stated) -0.44%
O=C(CSc1nnc(-c2cccs2)n1-c1ccccc1)Nc1ccccc1 8.55%
COc1ccc(NC(=O)CSc2nnc(-c3cccs3)n2-c2ccccc2)cc1 0.69%
CCOC(=O)C1=C(O)C(=O)N(c2ccc(S(N)(=O)=O)cc2)C1c1cccc([N+](=O)[O-])c1 (configuration not stated) 0.08%
O=C(C1=C(O)C(=O)N(CCN2CCOCC2)C1c1ccncc1)c1ccco1 (configuration not stated) 17.6%
Cc1nnc(SC(C)C(=O)Nc2c(C)n(C)n(-c3ccccc3)c2=O)n1N (configuration not stated) 11.1%
Cc1c(NC(=O)C(C)Sc2ccccc2)c(=O)n(-c2ccccc2)n1C (configuration not stated) 8.89%
Cc1c(NC(=O)CSc2nnc(Nc3ccccc3)s2)c(=O)n(-c2ccccc2)n1C 20.1%
Cc1ccc(SC(C)C(=O)Nc2c(C)n(C)n(-c3ccccc3)c2=O)cc1 (configuration not stated) -0.12%
O=C(O)CCn1c(C2CCCCC2)nc2ccccc21 10.6%
CCc1cccc(NC(=O)CCSCCC(=O)Nc2cccc(CC)c2)c1 10.7%
O=C(CSCc1cccc(CSCC(=O)Nc2ccccc2)n1)Nc1ccccc1 6.32%
CC(C)OC(=O)CSc1ncnc2c1cnn2-c1ccccc1 -11.6%
S=C(NCc1ccco1)Nc1ccccc1Cl 2.12%
COc1cc(NS(=O)(=O)c2ccc(NC(=O)CN3C(=O)c4ccccc4C3=O)cc2)nc(OC)n1 45.7%
Cc1cc(NS(=O)(=O)c2ccc(NC(=O)c3cnc4sccn4c3=O)cc2)nc(C)n1 -3.04%
Cc1noc(NS(=O)(=O)c2ccc(NC(=O)c3cnc4scc(C)n4c3=O)cc2)c1C 49.8%
Cc1cc(C)nc(NS(=O)(=O)c2ccc(NC(=O)CN3C(=O)c4ccccc4C3=O)cc2)n1 8.34%
CN1C(=O)CS(=O)c2ccc(C(=O)NCCC3=CCCCC3)cc21 (configuration not stated) -0.02%
CCC(=O)N(Cc1ccc(C)cc1)Cc1cc2cc3c(cc2[nH]c1=O)OCO3 -7.35%
O=C(c1ccccc1)N1CCN(C(=O)c2ccccc2)C1c1ccccc1 -9.12%
O=C(CSCc1nc2c(nnn2Cc2ccc(F)cc2)c(=O)[nH]1)Nc1c(Cl)cc(Cl)cc1Cl 30.5%
Cc1cccc(NC(=O)CSCc2nc3c(nnn3Cc3ccc(F)cc3)c(=O)[nH]2)c1C 22.9%
CN1CCN(C(=O)C2=C[C@@H](c3ccccc3)C[C@@H](OCCCCO)O2)CC1 2.48%
C=CCOc1c(CNc2cccc(C(=O)O)c2)cccc1OC 1.85%
COc1ccc(Br)cc1/C=N/Nc1cccc(C(=O)O)c1 25%
O=C(NNC(=O)C1[C@H]2CCCC[C@@H]12)Nc1cccc2ccccc12 (some centres not stated) 0.58%
C/C(=N/OC(=O)c1c(F)cccc1F)c1nccs1 -5.2%
CC(=O)C1=C(O)C(=O)N(c2ccc(Br)cn2)C1c1ccc(F)cc1 (configuration not stated) 20.5%
O=C(O)CCC(=O)N1CCC[C@H]1C(=O)O 3.33%
O=C(CNC(=O)OCc1ccccc1)NCC(=O)N1CCCC1C(=O)OCc1ccccc1 (stereo not drawn) (Cbz-Gly-Gly-[ξP]-OBn) 2.1%
Cc1ccc(C(=O)CN(C(=O)c2ccc(Cl)c(Cl)c2)N2C(=O)C3C4C=CC(C4)C3C2=O)cc1 (configuration not stated) -2.9%
Cc1ccc(NC(=O)CSc2ncc3ccccn23)cc1C -1.12%
O=C(CSc1ncc(S(=O)(=O)c2ccccc2)c(=O)[nH]1)Nc1ccccc1Cl 28.8%
CCCc1cc(=O)[nH]c(SCC(=O)Nc2ccc3c(c2)CCC3)n1 19.8%
Cc1ccc(NC(=O)CSc2ncn(-c3ccccc3)n2)cc1C 3.12%
COc1cccc(NC(=O)CSc2ncc(S(=O)(=O)c3ccccc3)c(=O)[nH]2)c1 9.3%
O=C(CSc1ncccn1)Nc1ccc2c(c1)CCC2 -3.11%
Cc1ccc2nc(SCC(=O)Nc3ccc4c(c3)CCC4)[nH]c2c1 -0.04%
O=C(CSc1nc(-c2ccco2)cc(C(F)(F)F)n1)Nc1ccc2c(c1)CCC2 15.2%
COc1cc(/C=C/C(=O)c2c(O)cc(C)oc2=O)cc(OC)c1O 23.1%
CCOC(=O)c1sc(NNC(=O)c2ccc(F)cc2)nc1C 4.21%
CC(=O)c1cc(-c2ccccc2)n(CC(=O)N2CCC(N3CCCCC3)CC2)c1C 5.06%
CCOCc1nc(C)c(Cl)c(NS(=O)(=O)c2ccc(N)cc2)n1 -2.71%
CCCCCCCCn1c(N2CCN(c3cccc(Cl)c3)CC2)nc2c1c(=O)[nH]c(=O)n2C 0.06%
Cc1ccc(NC(=O)CSc2n[nH]c(-c3ccncc3)n2)cc1C 13.3%
COc1ccc2nc(SCC(=O)Nc3ccc4c(c3)CCC4)[nH]c2c1 5.26%
CCCn1c(SCC(=O)Nc2ccc3c(c2)CCC3)n[nH]c1=O 24.5%
COc1ccc(NC(=O)CSc2nc3c(c(=O)[nH]2)CCC3)cc1OC 7.54%
CCOC(=O)c1ccc(NC(=O)CSc2nc(SC)ns2)cc1 4.11%
COc1ccc(C(=O)CNc2ccc(C)cc2C)cc1 -4.8%
O=C(CSc1nc2nn(-c3ccccc3)c(=O)c-2c2n1CCCCC2)NCCc1ccccc1 -13.9%
O=C(Nc1cc2c(oc1=O)CCCC2=O)c1ccccc1 1.43%
CC1=C(C(=O)Nc2ccccc2)C(c2ccc(Cl)cc2)n2c(s/c(=C/c3cccc(OCC(=O)O)c3)c2=O)=N1 (configuration not stated) 4.09%
COc1cccc(C2C(C(=O)Nc3ccccc3)=C(C)N=c3s/c(=C/c4ccc(OCC(=O)O)cc4)c(=O)n32)c1 (configuration not stated) 55.7%
N=C1N(/N=C/c2ccccc2)C(=Nc2ccccc2)C(=S)N1c1ccccc1 16.1%
O=C1CC(N2CCC(c3nc4ccccc4s3)CC2)C(=O)N1Cc1ccccc1 (configuration not stated) -10.9%
CCN(c1ccccc1)S(=O)(=O)c1ccc2[nH]c(=O)[nH]c2c1 -1.87%
Cc1cccc(N(C)S(=O)(=O)c2ccc3[nH]c(=O)c(=O)[nH]c3c2)c1 53.7%
O=C(CSc1ccc2nnc(-c3ccccn3)n2n1)Nc1ccc2c(c1)OCO2 7.14%
CCOC(=O)N1CCC(NC(=O)C2CCCN(S(C)(=O)=O)C2)CC1 (configuration not stated) 5.41%
COCCOC(=O)C1=C(C)NC(=O)NC1c1c(F)cccc1Cl (configuration not stated) -12.3%
O=C(Cn1cc([N+](=O)[O-])cn1)Nc1cccnc1 1.1%
COC(=O)c1c(NC(=O)C2CC=CCC2C(=O)O)sc(C(N)=O)c1C (configuration not stated) 51.5%
Cc1sc(NC(=O)c2cccs2)c(C(=O)OC(C)C)c1C 9.67%
CC(=O)Nc1sc(C)c(C)c1C(=O)OC(C)C 14.2%
CCOC(=O)c1c(NC(=O)C2CC=CCC2C(=O)O)sc(C)c1CC (configuration not stated) 5.22%
COc1ccc(CCNC(=O)C2CC(=O)N(c3ccc(Br)cc3)C2)cc1OC (configuration not stated) 3.2%
Cc1ccnc2ccc(SC(F)(F)F)cc12 1.01%
Cc1cc(C(F)(F)F)nc(SCC(=O)Nc2ccccc2)n1 -7.44%
COC(=O)c1cccc(NC(=O)CSc2nnc(C)n2C)c1 12.6%
Cn1ccnc1SCC(=O)Nc1cccc(C(F)(F)F)c1 15.9%
COc1cccc(NC(=O)CSc2nc(N)cc(N)n2)c1 47.2%
CC(=O)c1cccc(NC(=O)CN2C(=O)C3C4C=CC(C4)C3C2=O)c1 (configuration not stated) 31.7%
Cc1cccc(NC(=O)CSc2nc(N)cc(N)n2)c1 34.4%
CCOC(=O)c1ccc(NC(=O)CN2C(=O)C3C4C=CC(C4)C3C2=O)cc1 (configuration not stated) 28.7%
COC(=O)c1cccc(NC(=O)COC(=O)CSc2nc(C)cc(C)n2)c1 5.31%
CCCNC(=O)Nc1ccc(C(F)(F)F)cc1 6.33%
CC1(C)CC(=O)c2cnc(NC(=O)CSc3nc4ccccc4o3)nc2C1 8.26%
